Most compounds without a hit are left out; they make up all but 12% or so of the library.
HP1b binding inh: HP1-beta chromodomain-methylated histone interaction inhibition. P83916. AlphaScreen HP1-beta / biotin-H3K9me3 peptide binding. Potency, µM (top dose mostly 114 µM), inactives show at the top dose activity change, negative = inhibition, most hits filed as inhibitors. actives 0.56% (n = 390,000). AID 540317; note: nearly all actives have a fitted effect of over 70% in size
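HP1-beta protein (50 nM final) preincubated 30 min at room temperature with biotinylated H3(1-18)K9me3 peptide (50 nM) in PBS pH 7.4, 0.01% Tween-20, then compound added for 30 min. AlphaScreen streptavidin donor/nickel chelate acceptor beads (10 ug/mL final), 30 min dark, luminescence read.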
G9a block: inhibitors of human histone lysine methyltransferase G9a; Q96KQ7; G9a H3K9 monomethylation, AlphaScreen, 2 h; Potency, µM (top dose mostly 102 µM), for inactives: at the top dose activity, negative = inhibition, most hits filed as inhibitors; actives 8.8% (n = 350,000); note: % is set by controls: 0 for no effect and ±100 for the full control effect; nearly all actives have a fitted effect of over 75% in size
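Quantitative HTS format: methyltransferase activity on a biotin-tagged H3K9 peptide is measured by AlphaScreen, using a rabbit anti-monomethyl-H3K9 antibody with streptavidin donor and anti-IgG acceptor beads. Final levels are 20 nM enzyme, 500 nM peptide, 20 uM SAM; 2 h RT.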
JMJD2A Tudor: inhibitors of human JMJD2A Tudor domain | O75164 | AlphaScreen JMJD2A-Tudor / H3K4me3 peptide binding | Potency, µM (doses to about 114 µM), without a hit: top-dose activity change, negative = inhibition, actives largely listed as inhibitors | actives 4.4% (n = 390,000) | AID 504339; note: % is set by controls: 0 for no effect and ±100 for the full control effect; nearly all actives have a fitted effect of over 50% in size
Sfp PPTase inh: inhibitors of Bacillus subtilis Sfp phosphopantetheinyl transferase | Q9F4F7 | AID 1490 | Potency, µM, for inactives: largest response in the series, negative = inhibition, hits mostly inhibitors | actives 3.5% (n = 310,000) | Biochemical Sfp PPTase activity, qHTS;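 note: the enzyme is Sfp with the accession as filed and its product quenches rhodamine fluorescence; 0% = enzyme reaction without inhibitor and -100% = no enzyme wells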
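Sfp 15 nM + cpd, 15 min RT; start w/ rhodamine-CoA 5 uM, BHQ-2-YbbR 12.5 uM (final); 50 mM Hepes pH 7.6, 10 mM MgCl2, 0.01% NP-40, 0.01% BSA; read 525/598 nm at 0 and 30 min.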
L3MBTL1 block: inhibitors of human L3MBTL1; Q9Y468; actives 0.66% (n = 230,000); Potency, µM (doses to about 57.1 µM), inactives show top-dose activity, negative = inhibition, usual class: inhibitors; AID 485360; AlphaScreen L3MBTL1–H3K9me1 peptide binding; note: % is set by controls: 0 for no effect and ±100 for the full control effect; nearly all actives have a fitted effect of over 60% in size
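AlphaScreen assay: L3MBTL1 (50 nM final) was preincubated 30 min at room temperature with biotinylated H3(1-15)K9me1 peptide (75 nM final), then 30 min with library compounds; streptavidin donor and nickel chelate acceptor beads (10 ug/mL final) added, 30 min dark.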
BAZ2B inh: blocks human BAZ2B; AlphaScreen BAZ2B-H3K14Ac peptide displacement; Q9UIF8; AID 504333; actives 4.4% (n = 360,000); Potency, µM (highest dose often 114 µM), for inactives: at the highest dose activity change, negative = inhibition, usual class: inhibitors; note: % is set by controls: 0 for no effect and ±100 for the full control effect; nearly all actives have a fitted effect of over 60% in size
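AlphaScreen displacement: compounds (up to 110uM) incubated 30 min at room temperature with a preformed 50 nM BAZ2B/50 nM biotinylated H3K14Ac peptide complex in PBS pH 7.4 with Tween-20. Donor and acceptor beads at 10 ug/mL final added, 20 min light-protected before reading.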
The depositor's hits bear a star; ? = inconclusive; / = no result shown; [ ] = dose if it differs, or a comment. Calls come from the whole dose curve; as a rule, active = well fitted curve in the direction sought with a large enough effect; inconclusive = small, poorly fitted or top-dose-only effect, or another doubt; inactive = no such curve, though single readings can be large; an effect the other way counts as inactive or inconclusive. Potency is the fitted concentration of half-maximal effect.

SMILES	HP1b binding inh	G9a block	JMJD2A Tudor	Sfp PPTase inh	L3MBTL1 block	BAZ2B inh
O=[N+]([O-])c1ccccc1S(=O)(=O)N1CCN(C2CCCC2)CC1	?	/	1.78µM*	-25.8%	/	79.4µM*
CCn1c(C(C)NS(=O)(=O)c2ccc(Cl)cc2)n[nH]c1=S (centres undefined)	25.4%	/	20µM*	2.2%	/	0.2%
CCOc1cc(C(C(=O)NCC2CCCO2)N(C(=O)Cn2nnc3ccccc32)c2ccc(OC)c(OC)c2)ccc1O (centres undefined)	21.3%	44.7µM*	13.4%	12.4%	/	-0.8%
O=C(CNC(=O)[C@@H]1Cc2ccccc2CN1)NCc1ccco1	47.9%	70.8µM*	-17.1%	1.1%	/	-12.0%[57.1 µM]
CCOC(=O)c1c(C)n(-c2ccc(C)cc2)c2ccc(O)c(CN(C)C)c12	-8.1%	44.7µM*	?	?	-0.3%	?
COC(=O)c1c(C)nn(-c2ccc(F)cc2)c1-n1cccc1	57.1%	15.9%[59 µM]	18.5%	/	/	6.0%
O=C1c2ccccc2C(Nc2ccc3c(c2)OCCO3)N1Cc1ccccc1 (centres undefined)	?	44.7µM*	39.8µM*	1.0%	/	39.8µM*
CC(C)S(=O)(=O)c1csc(C(=O)NN)c1Cl	32.1%	44.7µM*	-10.1%	?	3.1%	-9.1%
O=C(Nc1ccc2oc(-c3ccncc3)nc2c1)c1cccs1	49.3%	-26.0%[12.7 µM]	-32.5%	-20.9%	9.6%	56.2µM*
c1cncc(-c2cncnc2-n2ccnc2)c1	/	/	/	-18.1%	/	/
O=C(NCCc1ccccc1)/C(=N\O)c1ccccc1	39.5%	-35.7%	-6.2%	3.4%	-1.3%	-5.1%
COCCNC(=O)CCC(=O)N1Cc2cccc(OC)c2Oc2ncccc21	60.2%	4.0%[59 µM]	-5.2%	/	/	24.7%[57.1 µM]
Cc1ccc(CNC(=O)c2cnc(N3CCCCC3)c3ccccc23)cc1	50.5%[57 µM]	34.5%[59 µM]	21.3%	/	/	25.5%
Cc1c(C(=O)O)c(O)cc2c1C(=O)c1c(O)c([C@@H]3O[C@H](CO)[C@@H](O)[C@H](O)[C@H]3O)c(O)c(O)c1C2=O	?	/	25.1µM*	/	10µM*	/
CCC(NC(=O)Nc1cc(OC)ccc1OC)c1c(-n2cccc2)sc2c1CCN(CC)C2 (centres undefined)	?	14.1µM*	56.2µM*	/	/	39.8µM*
COc1cccc(NC(=S)NN=C2CCCCCC2)c1	-34.3%	10µM*	?	-14.6%	-1.0%	56.2µM*
C=CCSc1nnc(-c2sc(-c3ccccc3)nc2C)n1C	42.4%	12.8%[59 µM]	8.4%	12.7%	3.1%	-0.8%
O=C(Oc1cccc([N+](=O)[O-])c1)c1ccc2c(=O)n3c(nc2c1)CCC3	-10.8%	6.9%[12.7 µM]	?	/	?	50.1µM*
C[C@@H]1COc2c(N3CCN(C)CC3)c(F)cc3c(=O)c(C(=O)O)cn1c23	/	-7.5%[12.7 µM]	/	31.8%	/	/
CCc1ccccc1NC(c1nnc(-c2cccc(F)c2)o1)c1ccc(F)cc1Cl (centres undefined)	45.2%	11.1%[59 µM]	5.8%	/	/	7.6%
O=C(CCC(=O)N1CC2CCCN2c2ccccc21)NCc1ccccc1 (centres undefined)	2.4%	0.3%[59 µM]	-30.7%	/	/	-37.1%
CC(C)c1ccc2occ(CC(=O)N(Cc3ccc(F)cc3)C3CCS(=O)(=O)C3)c2c1 (centres undefined)	20.0%	-1.5%[59 µM]	-24.0%	/	/	-9.4%
Cc1ccc(CN2C(=O)N/C(=C\c3ccc(N4CCOCC4)cc3)C2=O)cc1	18.6%	-1.6%[59 µM]	-8.6%	8.8%	16.7%	-10.9%
O=C(CSc1nc(O)c(C/C=C/c2ccccc2)c(=O)[nH]1)Nc1cccc(F)c1	-10.0%	-37.7%[59 µM]	-29.8%	/	/	-12.1%
COc1ccc(-n2nnnc2SCC(=O)NCCc2ccccc2)cc1OC	32.1%	22.4µM*	-2.7%	8.3%	0.7%	?
SMILES	HP1b binding inh	G9a block	JMJD2A Tudor	Sfp PPTase inh	L3MBTL1 block	BAZ2B inh
O=C(NCCC1=CCCCC1)Nc1ccc2nsnc2c1	75.8%	39.8µM*	25.7%	10.5%	-0.8%	-28.8%
C=CCn1c(SCC(=O)c2ccc(NS(=O)(=O)c3ccccc3)cc2)nnc1-c1cccs1	-1.0%	?	31.6µM*	-18.6%	/	-7.8%
COc1ccc2c(c1)Cc1sc(NC(=O)c3cccc(Br)c3)nc1-2	1.0%	0.9%[59 µM]	-17.7%	/	/	-8.5%
Cc1ccccc1-n1c(=O)cc(N2CCN(C(=O)c3ccco3)CC2)[nH]c1=O	2.4%	?	-14.8%	79.4µM*	-23.0%	8.5%
CC(=O)OCC[n+]1c(C)n(-c2ccccc2)c2ccc(Cl)cc21	20.8%	50.1µM*	?	3.6%	-2.3%	0.6%
CCOc1ccc(-c2csc(NC(=O)C3CCCO3)n2)cc1 (centres undefined)	30.2%	7.8%[59 µM]	-11.3%	3.7%	-1.3%	5.8%
CCSC1=N/C(=C\c2ccc3c(c2)OCO3)C(=O)S1	181.7%	12.7%[59 µM]	25.8%	-22.6%	?	85.4%
COc1ccccc1CN1CC[C@@]2(CCCN(C(=O)c3ccncc3)C2)C1	/	-5.6%[12.7 µM]	/	14.4%	/	/
CC1=C(C(=O)Nc2cccnc2)C(c2ccc(Cl)cc2)n2nc(-c3ccccc3)nc2N1 (centres undefined)	31.0%	0.4%[59 µM]	1.0%	/	/	7.8%[57.1 µM]
N/C(=N\OS(=O)(=O)c1ccc(Br)cc1)c1ccncc1	-38.0%	39.8µM*	-27.4%	17.3%	0.7%	2.5%
O=C(O)C(Cc1ccccc1)N1C(=O)/C(=C/c2cccs2)SC1=S (centres undefined)	-9.2%	22.4µM*	?	-21.7%	-15.7%	?
COc1ccc(/C=C/c2onc(C)c2S(=O)(=O)N2CCC(C(=O)N3CCCCC3)CC2)cc1	30.4%	-25.6%[59 µM]	-9.3%	/	/	-2.0%
O=C(CSc1nnc(Cc2cccs2)n1Cc1ccco1)Nc1ccc(Br)cc1	-14.8%	?	-26.0%	14.1µM*	-8.0%	-38.3%
COc1cccc(/C=C/C(=O)OCC(=O)c2ccccc2)c1OC	100.6%	/	24.1%	/	21.0%	/

High-throughput results: PubChem BioAssay, National Center for Advancing Translational Sciences (NCATS)
